The entries come from a sample that favours hits as a whole.
TDP1 cell CPT – DT40-hTDP1 cell growth loss with CPT | chicken DT40 Tdp1-/-;hTDP1 cells + 20 nM CPT, ATP luminescence, 48 h | Potency, µM (highest dose often 46.2 µM), without a hit: top-dose activity change, negative = growth inhibition, hits mostly inhibitors | 420,000 compounds, 12% hits | AID 686979; also: potency is read from the fitted curve at half-maximal effect; nearly all actives have a fitted effect of over 55% in size
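Cell growth measured by CellTiter-Glo luminescence after a minimum 48 h, 37 C compound exposure with 20 nM CPT in Tdp1-knockout DT40 cells stably expressing hTDP1, seeded 400/well; qHTS titration format.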
IL1B secr inh – blocks inflammasome-driven IL-1 beta release | AID 743279 | activity change, % at 57.5 µM | THP-1 LPS/ATP IL-1B secretion, AlphaLISA, 16 h; active compounds read low | 360,000 compounds, 4.7% hits; in the data active = activity change below about -50%; inconclusive = mostly about -30% to -49%
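Secreted IL-1B measured by AlphaLISA bead assay after 16 h compound exposure of THP-1 cells; compounds (final up to 57.5 uM) added 1 h before LPS (250 ng/mL) and ATP (1.25 mM) stimulation; lower signal means less secretion.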
TDP1 cell noCPT – qHTS for Inhibitors of human tyrosyl-DNA phosphodiesterase 1 (TDP1): qHTS in cells in absence of CPT; DT40 Tdp1-/- hTDP1 cells, no CPT, ATP luminescence, 48 h; Potency, µM (top dose mostly 46.2 µM), without a hit: at the top dose activity change, negative = growth inhibition, usual class: inhibitors; 420,000 compounds, 15% hits; AID 686978, 2013; also: potency is read from the fitted curve at half-maximal effect; nearly all actives have a fitted effect of over 55% in size
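Growth kinetics read by CellTiter-Glo luminescence after ≥48 hr at 37 °C. Cells: DT40 Tdp1-/- stably carrying human TDP1, 400 per well, compound exposure in the absence of CPT (DMSO vehicle).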
HT1080NT lethal – kills 2HG-producing HT-1080-NT fibrosarcoma cells. HT-1080-NT fibrosarcoma viability, CellTiter-Glo ATP luminescence, 48 h. Potency, µM (series often up to 46.1 µM), without a hit: top-dose activity, negative = less viability, usual class: cytotoxic. 360,000 compounds, 1.6% hits. AID 686970;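 also: NT is the 2HG producing partner of a matched IDH1 knockdown line; potency is read from the fitted curve at half-maximal effect; 0% = DMSO-treated cells and -100% = media-only wells without cells; nearly all actives have a fitted effect of over 55% in size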
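Viability by CellTiter-Glo luminescence after 48 h compound exposure at 37C of HT-1080-NT cells (750/well, RPMI, 5% FBS). % activity scaled between DMSO wells and medium-only wells, then curve-fitted and categorized by curve class.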
HT1080 IDH1KD tx – kills HT-1080 cells with IDH1 knockdown; Potency, µM (doses to about 46.1 µM), without a hit: top-dose activity, negative = toxicity, hits mostly cytotoxic; 360,000 compounds, 2% hits; HT-1080 IDH1 knockdown viability, ATP luminescence, 48 h;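 also: potency is read from the fitted curve at half-maximal effect; 0% = DMSO wells and -100% = cell-free medium wells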
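Using the IDH1-knockdown HT-1080 line run in the same batch and compound series as the NT line, viability after 48 h at 37 °C was determined by CellTiter-Glo luminescence and expressed as % activity.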
12-LOX inh – blocks human arachidonate 12S-lipoxygenase; P18054; purified 12hLO, xylenol orange hydroperoxide absorbance; Potency, µM (highest dose often 108 µM), for the others: at the top dose activity change, negative = inhibition, most hits filed as inhibitors; 580,000 compounds, 1.1% hits; also: potency is read from the fitted curve at half-maximal effect
Target sequence (P18054 whole entry, looked up): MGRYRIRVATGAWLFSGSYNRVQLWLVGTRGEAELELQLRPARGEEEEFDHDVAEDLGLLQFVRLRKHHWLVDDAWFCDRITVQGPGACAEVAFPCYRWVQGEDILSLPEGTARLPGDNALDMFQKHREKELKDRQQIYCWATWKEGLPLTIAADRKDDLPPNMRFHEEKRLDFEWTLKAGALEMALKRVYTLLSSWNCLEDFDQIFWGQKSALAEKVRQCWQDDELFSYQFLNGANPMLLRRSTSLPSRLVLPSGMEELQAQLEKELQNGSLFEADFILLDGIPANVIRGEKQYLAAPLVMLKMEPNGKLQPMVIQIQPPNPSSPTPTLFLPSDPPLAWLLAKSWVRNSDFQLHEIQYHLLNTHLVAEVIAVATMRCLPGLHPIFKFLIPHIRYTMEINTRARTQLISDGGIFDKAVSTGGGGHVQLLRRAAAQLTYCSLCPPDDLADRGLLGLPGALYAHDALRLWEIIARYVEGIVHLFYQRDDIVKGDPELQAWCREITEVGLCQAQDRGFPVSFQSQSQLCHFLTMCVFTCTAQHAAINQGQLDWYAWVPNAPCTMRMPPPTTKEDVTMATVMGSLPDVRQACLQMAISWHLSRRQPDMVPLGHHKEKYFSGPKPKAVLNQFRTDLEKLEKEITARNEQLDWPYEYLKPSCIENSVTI
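Purified human 12hLO at 150 nM in 25 mM Hepes, 0.01% Triton X-100, pH 7.0, preincubated 15 min at room temperature with compound. Reaction started with 40 uM arachidonic acid, 30 min at room temperature. Hydroperoxide measured by Fe-xylenol orange, 573/405 nm absorbance ratio.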
The depositor's hits bear a star; u = inconclusive; x = no result shown; [ ] = dose if it differs, or a comment. Unless noted, calls follow the shape of the dose curve; as a rule, active = well fitted curve in the direction sought with a large enough effect; inconclusive = small, poorly fitted or top-dose-only effect, or another doubt; inactive = no such curve, though single readings can be large; an effect the other way counts as inactive or inconclusive. Unless noted, % is scaled to controls: 0 for no effect and ±100 for the full control effect.

SMILES	TDP1 cell CPT	IL1B secr inh	TDP1 cell noCPT	HT1080NT lethal	HT1080 IDH1KD tx	12-LOX inh
CCCCC(=O)NC(c1ccc([N+](=O)[O-])cc1)c1c(O)ccc2ccccc12 (configuration not stated)	16µM*	-60*	21µM*	16µM*	u	-37%
COc1ccc(OC)c(-c2nc3c(C)cccc3cc2CN2CCN(C)CC2)c1	x	x	x	x	x	21%
O=C(CCN1CCOCC1)c1ccc(Br)cc1	3.3µM*	-91*	2.6µM*	u	26µM*	u
Clc1ccc(-c2csc(N3CCCCCC3)n2)cc1	-8%	-16	-12%	3%	2%	0%
CN(Cc1ccc(Cl)c(Cl)c1)C(=O)c1ccccc1SCC(=O)N1CCCC1	u	-72*	21µM*	-25%	-13%	-5%
CCCC/C(C)=N/NC(=S)Nc1ccccc1	x	x	x	x	x	6.3µM*
C=C1CCC[C@]2(C)C[C@H]3OC(=O)C(CNC(C)CC)[C@H]3CC12 (some centres not stated)	u	-96*	u	u	u	-24%
Cc1nc(C)c(C(=O)N2CCCN(S(C)(=O)=O)C(c3ccccc3)CC(=O)NCC2)s1 (configuration not stated)	x	x	x	x	x	28%
CC(C)n1c(O)c(N=NC(=O)CNC(=O)CCc2ccccc2)c2ccccc21	5%	-1	u	0%	13%	0%
CC12C=CC(=O)C=C1CCC1C3CCC(O)(C(=O)CO)C3(C)CC(O)C12F (configuration not stated)	-5%	-57*	-6%	u	u	0%
Cc1cc(Br)ccc1OCCCCNC(C)(C)C	u	u	21µM*	13µM*	u	u
Cc1nc(Nc2nc3c(c(=O)[nH]2)CCC3)nc2ccccc12	5.8µM*	-77*	4.1µM*	u	u	x
CCc1ccccc1N=C1S/C(=C/c2ccccc2OCC(=O)N2CCOCC2)C(=O)N1C	u	-72*	u	u	u	12%
COc1ccc(NC(=O)c2c(C)oc3ccc(O)c(CN4CCCCCC4)c23)cc1Cl	26µM*	x	u	x	x	u
COc1cccc(C(=O)N2CCC3(CC2)NC(=O)N(c2ccc(F)cc2)N3)c1OC	x	x	x	x	x	4µM*
CCOC(=O)c1cnc2ccc(OCC)cc2c1Nc1cc(C)ccc1OC	x	x	x	x	x	-24%
CCCCn1c(SCc2ccccc2C)nc2ccsc2c1=O	u	x	u	x	x	-10%
Cc1ccc(NC(=O)c2cncn2-c2ccc(F)cc2)cc1S(N)(=O)=O	x	x	x	x	x	4%
COc1ccc(-n2cnc3cc(C(=O)NC4CCCCCC4)ccc32)cc1	u	x	u	x	x	-16%
COC(=O)CNC(=O)C1CN(c2cccc(OC)c2)C(=O)N1 (configuration not stated)	x	x	x	x	x	39%[176 µM]
Cc1noc(C)c1CN(C(=S)NC1CC2CCC1C2)c1ccccc1 (configuration not stated)	u	u	23µM*	-3%	-21%	3%
Cc1nc(N)sc1C(=O)N/N=C/c1c[nH]c2ccccc12	u	-55*	u	u	-25%[9.24 µM]	18%
CNC(=O)[C@@H]1C[C@H](Oc2cccnc2)CN1C(=O)Cc1cccc(OC)c1	x	x	x	x	x	72%
CN1C(=CC=C2C=C(I)C(=O)C(I)=C2)C(C)(C)c2ccccc21	18µM*	10	16µM*	-17%	u	x
Cc1ccccc1NC(=O)C1CCN(c2cc(-c3ccccc3)nc3ncnn23)CC1	15µM*	u	21µM*	-22%	-20%	0%
SMILES	TDP1 cell CPT	IL1B secr inh	TDP1 cell noCPT	HT1080NT lethal	HT1080 IDH1KD tx	12-LOX inh
COCCCNC(=O)c1ccc(-c2nc(CS(=O)(=O)c3ccc(C)cc3)c(C)o2)cc1	u	x	16µM*	x	x	-5%
O=C1CCN(Cc2ccccc2)C=C1c1ccc(Cl)cc1	23µM*	-6	u	-3%	-4%	-55%
CC(C)C(=O)N(Cc1ccccc1)Cc1cc2ccccc2[nH]c1=O	x	x	x	x	x	-6%
Cc1ccc(CN2CCN(c3cccc4[nH]ccc34)CC2)cc1	16µM*	27	u	-3%	-18%	-4%
O=C(Cn1nc2c(cc1=O)CCCC2)N1CCOCC1	x	x	x	x	x	12%
CN1CCc2c(sc3nc(SCC(=O)N4CCCCC4)n(-c4ccccc4)c(=O)c23)C1	u	18	-26%	-6%	-4%	91%
Cc1ccc(S(=O)(=O)N2CCN(C(=O)C3CCN(C(=O)c4ccc(F)cc4)CC3)CC2)c(C)c1	u	-7	10µM*	-15%	-14%	u
N#Cc1ccccc1S(=O)(=O)N1CCN(Cc2cc3c(cc2Br)OCCO3)CC1	16µM*	-1	u	0%	-18%	u
N#C/C(=C(/O)c1ccc(F)cc1)c1nc2ccccc2s1	18µM*	-26	23µM*	-7%	-28%	-3%
O=C(NCc1nc2ccccc2[nH]1)C1=C[C@@H](C2CCCCC2)C[C@@H](OCCCCO)O1	21µM*	-5	15µM*	0%	8%	-5%
O=C(CC[C@H]1NC(=O)c2ccccc2NC1=O)NC1CCN(Cc2ccc(F)cc2)CC1	x	x	x	x	x	6%
Cc1ccc(C2=NC3(CCCCC3)N=C2SCC(=O)Nc2ccc3c(c2)OCCO3)cc1	21µM*	-93*	u	u	-24%	380%
CCOC(=O)c1c(CN2CCN(CC#N)CC2)n(C)c2cc(Br)c(OC)cc12	u	-63*	u	u	21µM*	0%
O=C1CCSc2c1ccc1ccccc21	-12%	12	-1%	1%	1%	-6%
CC(C)(C)OC(=O)N1CCC(c2c(C(=O)NCCN3CCCC3)cnn2-c2ccc(Cl)cc2)CC1	u	x	23µM*	x	x	-13%
CCOC(=O)[C@]12CCC=C1N(Cc1ccc(Cl)cc1Cl)C(=O)[C@H](CC(=O)N1CCN(C(=O)c3ccco3)CC1)C2	16µM*	u	16µM*	-13%	u	-9%
COC(=O)C1=C(C)NC(C)=C(C(=O)OCCc2ccc(N3CCN(C(c4ccccc4)c4ccccc4)CC3)cc2)C1c1cccc([N+](=O)[O-])c1 (configuration not stated)	x	x	x	x	x	-9%[22.9 µM]
COC(=O)c1sc(C(=O)OC)c(C(=O)OC)c1C(=O)OC	-18%	21	-1%	-2%	8%	-9%

Screening data (PubChem BioAssay)
